The record followed here is PubChem BioAssay.

Calls of active or inactive are those of the source. No rule for the calls is given here. Where a SMILES comes first, the peptide text is derived from it. The star is where a group is joined. Boc = CC(C)(C)OC(=O)*

Sequence of Pantothenate synthetase (Mycobacterium tuberculosis (strain ATCC 25618 / H37Rv)) (P9WIL5 whole entry, looked up): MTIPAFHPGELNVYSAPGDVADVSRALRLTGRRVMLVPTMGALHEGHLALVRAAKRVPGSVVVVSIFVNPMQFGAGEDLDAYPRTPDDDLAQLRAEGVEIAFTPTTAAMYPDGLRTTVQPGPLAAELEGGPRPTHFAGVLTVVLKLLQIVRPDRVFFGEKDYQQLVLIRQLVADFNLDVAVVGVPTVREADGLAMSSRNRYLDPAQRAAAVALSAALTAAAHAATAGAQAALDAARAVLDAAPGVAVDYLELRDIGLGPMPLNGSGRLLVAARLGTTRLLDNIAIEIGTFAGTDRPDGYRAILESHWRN

The assay concerns the target Pantothenate synthetase (Mycobacterium tuberculosis (strain ATCC 25618 / H37Rv)) (UniProt P9WIL5). The experiment in a line: Recombinant Mtb pantothenate synthetase (PanC) inhibitors, coupled enzyme, confirmatory (AID 375).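 Also: 0% = full reaction with vehicle and 100% = no enzyme background.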 Particulars: coupled enzyme assay; at 10 µM, hits give high values.
As to `O=C(c1cc2ccccc2oc1=O)N1CCSC1c1ccco1` (centres undefined), the inhibition (commonly the change of the read-out against control, counted positive when it falls) is 8% (inactive). As for `CC(=O)Nc1ccc(S(=O)(=O)NCc2csc(-c3cccnc3)n2)cc1`, the inhibition is 0% (inactive). The result for `Cc1cc(=O)n(-c2ccc3ccccc3n2)[nH]1` reads 6% (inactive); that for `Cc1cc(C)nc(SCC(=O)Nc2ncc3c(n2)CCCC3=O)n1`, 0% (inactive); that for `CCc1nc(N[C@@H](Cc2c[nH]c3ccccc23)C(=O)O)c2oc3ccccc3c2n1`, 13% (inactive).

Turning to `Cc1cccc(C)c1OCC(=O)Nc1cccc(NC(=O)c2ccco2)c1`, the inhibition is 12% (inactive). With `COc1ccc(C2C(C(=O)N3CCC(C)CC3)c3ccccc3C(=O)N2C)cc1` (centres undefined) the figure was 0% (inactive); with `CCCCOc1ccc(CC(=O)NO)cc1`, 9% (inactive). The result for `CCn1cc(C(=O)NCCCOC)c(=O)c2cc(S(=O)(=O)N(C)C)ccc21` reads 0% (inactive); that for `Cc1cccc(C2CC(c3ccccc3)Nc3nc(N)nn32)c1` (centres undefined), 0% (inactive); that for `O=C(CCn1cccc1)N1CCc2ccccc21`, 0% (inactive). The result for `Oc1cnc2ccccc2c1CN1CCOCC1` reads 4% (inactive); that for `CCCC1CCC(C(=O)Nn2c(C)nc3ccccc3c2=O)CC1` (centres undefined), 8% (inactive); that for `CC(=O)NC(Cc1cc(C)ccc1C)C(=O)N1CCN(C(=O)Nc2ccc(C(C)=O)cc2)CC1` (centres undefined), 0% (inactive). Take `COc1ccc(CCN2C(=O)CC(N3CCN(S(=O)(=O)c4ccccc4)CC3)C2=O)cc1` (centres undefined): the inhibition is 0% (inactive). Turning to `CSc1nc2ccc(Nc3nc(N4CCOCC4)nc(N4CCOCC4)n3)cc2s1`, the inhibition is 2% (inactive).

For `CC(C)N1C(=O)C2C(C(=O)NC3CCCCC3)C3C=CC2(O3)C1C(=O)NC1CCCC1` (centres undefined), the inhibition was 0% (inactive).

For the molecule `Cc1cccn2c(=O)c3cc(C#N)c(=O)n(CCCN4CCOCC4)c3nc12`, the inhibition is 0% (inactive). Take `Cn1c(SCc2c(F)cccc2Cl)nnc1-c1cccs1`: the inhibition is 0% (inactive). In the case of `COc1ccccc1-c1nc2n(n1)C(c1cccs1)C(C(=O)Nc1cccnc1)=C(C)N2` (centres undefined), the inhibition is 0% (inactive). With `COc1ccc(OC)c(NC(=O)CCN2CCC(C)CC2)c1` the figure was 0% (inactive); with `COc1ccc2[nH]c(=O)c(CN(CC3CCCO3)C(=O)Nc3ccc(F)cc3)cc2c1` (centres undefined), 0% (inactive). With `CCOC(=O)C1CCN(c2c(N(C)Cc3ccco3)c(=O)c2=O)CC1` the figure was 0% (inactive). Regarding `O=C(CN1CCN(c2nc(-c3ccc(F)cc3)cs2)CC1)NCc1ccc2c(c1)OCO2`, the inhibition was 5% (inactive).

In the case of `O=C(CN1C(=O)NC2(CCCCC2)C1=O)Nc1ccc(S(=O)(=O)N2CCOCC2)cc1`, the inhibition is 5% (inactive). With `CCOC(=O)N1CCN(C(=O)CCc2ccc(S(=O)(=O)NCCc3ccccc3)cc2)CC1` the figure was 3% (inactive); with `FC(F)(F)c1nnc2sc(-c3cccs3)nn12`, 4% (inactive); with `CC(C)Cn1c(=O)c(C(=O)NCc2ccccn2)c(O)c2ccccc21`, 0% (inactive). As for `COc1ccc(Cl)cc1C(=O)n1nc(C)cc1C`, the inhibition is 0% (inactive).

Take `Cc1cn([C@H]2C=C[C@@H](CO)O2)c(=O)[nH]c1=O`: the inhibition was 0% (inactive). The result for `c1ccc2c(-c3nc(C4CCCCC4)no3)cc(-c3ccncc3)nc2c1` reads 1% (inactive); that for `COc1ccc(-n2c(SCC(=O)c3c(N)n(C)c(=O)n(C)c3=O)nc3ccccc32)cc1`, 0% (inactive).

As for `Cc1ccc2nc(NC(=O)C3CCCN(S(=O)(=O)c4cnc[nH]4)C3)sc2c1` (centres undefined), the inhibition was 1% (inactive).

For the molecule `O=C(CNC(=O)c1cc2ccccc2o1)NCc1cccs1`, the inhibition was 0% (inactive). With `C=CCNC(=O)CNS(=O)(=O)c1ccc(F)cc1` the figure was 2% (inactive); with `CCC(=O)c1ccc(OCCN2CCOCC2)cc1`, 4% (inactive). With `CSCCC(NC(=O)OC(C)(C)C)C(=O)NC(CC(C)C)C(N)=O` (stereo not drawn) (Boc-Met-Leu-NH2; configuration not given here), the inhibition is 0% (inactive). The result for `COc1cc(C2C(C#N)=C(N)OC3=C2C(=O)CCC3)ccc1OC(=O)N1CCOCC1` (centres undefined) reads 0% (inactive); that for `C=C(c1cccc2ccccc12)P(=O)(O)O`, 2% (inactive).
